Assay results published in PubChem BioAssay AID602329 (Broad Institute, 2012).
In all, about 360,000 compounds went through this assay and about 510 (0.14%) were called active.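 How the source made its calls: active means mean normalized replicate activity at least 40 and at least half of replicates scoring 40 or more; inconclusive means only one of the two criteria met; inactive means mean below 40 and under half of replicates reaching 40.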 Many of the other results were omitted from the sample, so actives are more common in it than they were.

Each molecule was assayed against DNA repair and recombination protein RAD54-like (Homo sapiens) (UniProt Q92698) (assay: RAD54 Holliday junction migration blockers – biochemical, fluorescence, single point, primary screen (AID 602329;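 further: 0% = median of neutral control wells and 100% = median of positive control wells; inhibitors cause a drop in the FAM fluorescence signal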)). Details: RAD54 Holliday junction branch migration, FAM/BHQ fluorescence; at 10.4 µM; hits give high values.
Sequence of DNA repair and recombination protein RAD54-like (Homo sapiens) (Q92698 whole entry, looked up): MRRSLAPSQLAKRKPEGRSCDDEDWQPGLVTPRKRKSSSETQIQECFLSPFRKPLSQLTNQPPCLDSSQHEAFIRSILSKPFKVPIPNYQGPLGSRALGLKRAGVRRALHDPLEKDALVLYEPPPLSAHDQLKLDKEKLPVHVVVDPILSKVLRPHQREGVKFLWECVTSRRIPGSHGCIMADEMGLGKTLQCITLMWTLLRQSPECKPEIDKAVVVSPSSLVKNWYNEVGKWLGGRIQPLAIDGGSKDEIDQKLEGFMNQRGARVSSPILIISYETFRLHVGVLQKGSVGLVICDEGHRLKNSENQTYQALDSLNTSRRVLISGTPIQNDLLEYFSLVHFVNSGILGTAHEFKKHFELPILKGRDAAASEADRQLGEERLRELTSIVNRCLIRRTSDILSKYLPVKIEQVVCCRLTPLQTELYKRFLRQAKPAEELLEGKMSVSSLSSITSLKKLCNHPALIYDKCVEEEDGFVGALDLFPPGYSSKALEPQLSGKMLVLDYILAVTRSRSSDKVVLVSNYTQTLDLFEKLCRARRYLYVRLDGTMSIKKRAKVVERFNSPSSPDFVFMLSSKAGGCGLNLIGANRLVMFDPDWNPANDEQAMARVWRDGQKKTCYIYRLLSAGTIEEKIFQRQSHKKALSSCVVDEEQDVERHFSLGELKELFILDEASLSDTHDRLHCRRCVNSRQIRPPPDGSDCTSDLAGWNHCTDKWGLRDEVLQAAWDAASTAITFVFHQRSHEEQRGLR

Compound | inhibition
C[C@H](CO)N1C[C@H](C)[C@@H](CN(C)S(=O)(=O)c2ccc(Cl)cc2)Oc2ccc(NS(=O)(=O)c3cn(C)cn3)cc2C1=O | -4.21% (inactive)
CCC(=O)N1C[C@@H](C)[C@H](OC)CN(C)C(=O)c2ccc(NC(=O)c3cc(C)on3)cc2OC[C@H]1C | -6.97% (inactive)
CN1c2ccc(C#Cc3cccnc3)cc2[C@@H]2[C@@H](CCN2S(=O)(=O)c2ccccc2)[C@H]1CO | -8.94% (inactive)
Cc1nc2ccccc2c2oc(C(=O)NCCCN3CCC(C)CC3)cc12 | 55.2% (active)
CCC(=O)Nc1ccc2c(c1)C(=O)N(C)C[C@H](OC)[C@@H](C)CN(Cc1cccnc1)[C@H](C)CO2 | -1.44% (inactive)
CC(C)NC(=O)N(C)C[C@@H]1Oc2ncc(-c3ccc(C(=O)N(C)C)cc3)cc2C(=O)N([C@H](C)CO)C[C@H]1C | -0.445% (inactive)
CCCNC(=O)N(C)C[C@@H]1Oc2ncc(-c3cccc(C#N)c3)cc2C(=O)N([C@@H](C)CO)C[C@H]1C | 7.71% (inactive)
O=S(=O)(c1ccc(F)cc1)N1CC[C@@H]2[C@@H](CO)Nc3ccc(-c4ccccc4F)cc3[C@@H]21 | 7.93% (inactive)
COc1ccc(CN(C)C[C@@H]2Oc3ccc(NC(=O)NC(C)C)cc3C(=O)N([C@@H](C)CO)C[C@H]2C)cc1 | 56.8% (active)
CN1CCN(Cc2c(O)ccc3c2oc(=O)c2ccccc23)CC1 | 61.1% (active)
COc1ccc(NC(=O)Nc2ccc3c(c2)CC(=O)N([C@@H](C)CO)C[C@H](C)[C@H](CN(C)C(=O)Nc2ccc4c(c2)OCO4)O3)cc1 | -3.32% (inactive)
CCCNC(=O)Nc1ccc2c(c1)C(=O)N(C)C[C@H](OC)[C@H](C)CN(Cc1ccncc1)[C@H](C)CO2 | 3.54% (inactive)
CN(C)C(=O)C[C@@H]1C[C@@H]2c3cc(NC(=O)NC4CCCCC4)ccc3O[C@@H]2[C@H](CO)O1 | -2.4% (inactive)
C[C@@H](NC(=O)C[C@H]1C[C@H]2c3cc(NC(=O)C4CCOCC4)ccc3O[C@H]2[C@@H](CO)O1)c1ccccc1 | -0.474% (inactive)
COC(=O)c1c(NC(=O)c2ccc(S(=O)(=O)N3CCOCC3)cc2)sc2c1CCN(C(C)C)C2 | 75% (active)
C[C@@H](O)C#Cc1ccc([C@H]2[C@H](CO)N3CCCCN(C(=O)c4ccc5c(c4)OCO5)C[C@@H]23)cc1 | 1.48% (inactive)
Cc1ccc(-n2c(=O)c(C#N)cc3c(=O)n4ccccc4nc32)cc1C | -1.05% (inactive)
CO[C@@H](CN(C)C(=O)c1ccc2c(c1)OCO2)[C@@H](C)CN([C@H](C)CO)S(=O)(=O)c1ccccc1 | 2.31% (inactive)
O=C(C[C@H]1CC[C@H]2[C@@H](COC[C@H](O)CN2C(=O)c2ccncc2)O1)NCc1cc(F)cc(F)c1 | 1.6% (inactive)
COC(=O)[C@@H]1[C@@H](CO)[C@@H]2Cn3c(ccc(-c4ccccc4)c3=O)[C@@H]2N1C(=O)C1CC1 | -7.82% (inactive)
O=C(Nc1cccc(Cl)c1)c1cc([N+](=O)[O-])ccc1N1CCN(CCO)CC1 | -11.1% (inactive)
C[C@@H]1CN([C@@H](C)CO)C(=O)Cc2cc(NC(=O)Nc3ccc4c(c3)OCO4)ccc2O[C@@H]1CN(C)S(=O)(=O)c1ccc(Cl)cc1 | 1.58% (inactive)

Compound | inhibition
CCN1CCN(CCNC(=O)c2ccc3c(c2)NC(=O)/C(=C\c2ccc(OC)c(OC)c2)S3)CC1 | 72.7% (active)
COc1ccc(-c2ccc3c(c2)[C@H]2[C@H](CCN2C(=O)c2ccc4c(c2)OCO4)[C@@H](CO)N3)cc1 | -2.22% (inactive)
Cc1ccc(S(=O)(=O)Nc2ccc3c(c2)C(=O)N([C@H](C)CO)C[C@H](C)[C@@H](CN(C)S(=O)(=O)c2cn(C)cn2)OCCCC[C@H](C)O3)cc1 | 1.15% (inactive)
CO[C@@H]1CN(C)C(=O)c2ccc(NS(C)(=O)=O)cc2OC[C@H](C)NC[C@H]1C | 0.663% (inactive)
CNC[C@H]1Oc2cc(C#Cc3ccccc3)ccc2S(=O)(=O)N([C@@H](C)CO)C[C@@H]1C | 1.19% (inactive)
Cc1ccc(S(=O)(=O)N(C)C[C@@H]2Oc3ccc(NC(=O)Nc4ccc5c(c4)OCO5)cc3C(=O)N([C@@H](C)CO)C[C@@H]2C)cc1 | 2.81% (inactive)
COCC(=O)Nc1ccc2c(c1)C(=O)N(C)C[C@@H](OC)[C@H](C)CN(C(=O)CC1CC1)[C@H](C)CO2 | 3.23% (inactive)
COCC(=O)Nc1ccc2c(c1)[C@@H]1C[C@@H](CC(=O)N3CCN(C)CC3)O[C@H](CO)[C@@H]1O2 | 7.82% (inactive)
O=C(Nc1ccc(F)cc1)N1CCCCN2[C@H](CO)[C@H](c3ccc(-c4ccncc4)cc3)[C@@H]2C1 | -8.07% (inactive)
C[C@@H]1CN([C@@H](C)CO)C(=O)c2cc(NC(=O)CCN3CCOCC3)ccc2O[C@@H]1CN(C)S(=O)(=O)c1ccccc1 | 5.08% (inactive)
COc1ccc(NC(=O)Nc2ccc3c(c2)C(=O)N([C@@H](C)CO)C[C@H](C)[C@@H](CN(C)Cc2ccc4c(c2)OCO4)O3)cc1 | 3.59% (inactive)
COc1ccc(S(=O)(=O)N2CC[C@H]3[C@@H](CO)N(C)c4ccc(C#Cc5ccccc5OC)cc4[C@H]32)cc1 | 17.3% (inactive)
CO[C@@H]1CN(C)C(=O)c2cc(NS(=O)(=O)CC(F)(F)F)ccc2OC[C@@H](C)N(Cc2ccccn2)C[C@H]1C | -9.64% (inactive)
CCCNC(=O)N(C)C[C@H]1Oc2ncc(-c3ccc(C(=O)N(C)C)cc3)cc2C(=O)N([C@@H](C)CO)C[C@@H]1C | -0.543% (inactive)
CCCNC(=O)[C@H]1[C@H](CO)[C@H]2Cn3c(cccc3=O)[C@H]2N1Cc1ccccc1Cl | -3.26% (inactive)
CCNC(=O)[C@@H]1[C@@H](CO)[C@@H]2Cn3c(ccc(C4=CCCC4)c3=O)[C@H]1N2Cc1ccccc1 | 2.92% (inactive)
C[C@@H]1CCCCO[C@@H](CN(C)C(=O)NC2CCCCC2)[C@H](C)CN([C@H](C)CO)C(=O)c2cc(NC(=O)c3ccccc3)ccc2O1 | -0.448% (inactive)
COc1ccc(NC(=O)Nc2ccc3c(c2)CC(=O)N([C@@H](C)CO)C[C@@H](C)[C@@H](CN(C)Cc2ccc(Cl)c(Cl)c2)O3)cc1 | 12.1% (inactive)
COc1ccc(CCNC(=O)c2ccc3c(c2)NC(=O)C(N2CCOCC2)S3)cc1OC (stereo unspecified) | -1.36% (inactive)
Cc1cc(Nc2cc(N3CCN(C)CC3)nc(Sc3ccc(NC(=O)C4CC4)cc3)n2)n[nH]1 | 17.6% (inactive)
COc1ccc(CN(C)C[C@@H]2Oc3ccc(NC(=O)Nc4ccc(OC)cc4)cc3C(=O)N([C@H](C)CO)C[C@H]2C)cc1 | 67.3% (active)
O=C(N[C@@H]1C=C[C@H](CC(=O)N2CCOCC2)O[C@H]1CO)c1ccccn1 | -0.273% (inactive)

Compound | inhibition
O=C(NCCCN1CCOCC1)c1cc(-c2cccc(O)c2)on1 | 10.7% (inactive)
C[C@@H]1CN([C@@H](C)CO)C(=O)c2cc(C#Cc3ccncc3)cnc2O[C@@H]1CN(C)C(=O)CN(C)C | 0.163% (inactive)
CCCC#Cc1ccc2c(c1)O[C@H](CN(C)C(=O)c1ccncc1)[C@H](C)CN([C@H](C)CO)S2(=O)=O | 12.3% (inactive)
C[C@@H]1CN([C@H](C)CO)C(=O)c2cccc(NS(=O)(=O)c3ccc(F)cc3)c2O[C@@H]1CN(C)S(=O)(=O)c1ccccc1 | 2.48% (inactive)
CN1c2ccc(-c3ccc(F)cc3)cc2[C@@H]2[C@@H](CCN2S(=O)(=O)c2ccc(F)cc2)[C@@H]1CO | -1.5% (inactive)
CCN(CC)CCNc1ccc(Cl)cc1[N+](=O)[O-] | 7.16% (inactive)
CC(=O)N(C)C[C@@H]1Oc2cc(C#Cc3ccccc3F)ccc2S(=O)(=O)N([C@@H](C)CO)C[C@@H]1C | -0.527% (inactive)
CC(C)NC(=O)N(C)C[C@H]1Oc2ncc(-c3ccccc3F)cc2C(=O)N([C@@H](C)CO)C[C@@H]1C | -5.71% (inactive)
CO[C@H]1CC[C@@H]2CCOc3c(C#N)cccc3C(=O)N(C)CCCC(=O)N(C)C[C@@H]1O2 | -6.75% (inactive)
COc1ccc(NC(=O)Nc2ccc3c(c2)CC(=O)N([C@@H](C)CO)C[C@H](C)[C@@H](CN(C)CC2CCCCC2)O3)cc1 | 3.95% (inactive)
CNC(=O)C[C@H]1CC[C@H]2[C@@H](COc3ccc(NC(=O)c4cccc(OC)c4)cc3C(=O)N2C)O1 | 7.1% (inactive)
COCC(=O)Nc1ccc2c(c1)[C@@H]1C[C@H](CC(=O)NCc3cc(F)ccc3F)O[C@@H](CO)[C@@H]1O2 | -1.13% (inactive)
Cc1cc2oc3ccc(NCCC4CCCN4C)cc3c(=O)c2cc1C (stereo unspecified) | 102% (active)
Cc1cccn2c(=O)c3cc(C#N)c(=O)n(CCCN4CCOCC4)c3nc12 | 56.4% (active)
Cn1cnc(S(=O)(=O)N2C[C@H](O)COC[C@@H]3O[C@H](CC(=O)NCc4cccc(F)c4)CC[C@H]32)c1 | 7.2% (inactive)
O=C(C1CCC1)N1CC[C@H]2[C@H](CO)Nc3ccc(-c4cccc(F)c4)cc3[C@H]21 | 2.5% (inactive)
C[C@@H]1CN([C@@H](C)CO)C(=O)c2cc(-c3ccncc3)cnc2O[C@@H]1CN(C)C(=O)C1CCCCC1 | -1.52% (inactive)
CC(C)NC(=O)Nc1ccc2c(c1)C(=O)N([C@H](C)CO)C[C@@H](C)[C@@H](CN(C)Cc1ccncc1)O2 | -0.866% (inactive)
COc1ccc(/C=C(\NC(=O)c2ccccc2)C(=O)NCCN2CCOCC2)cc1OC | -3.48% (inactive)
CCCCCn1c(=O)c(C(=O)OCC)c(Cl)c2ccccc21 | 0.614% (inactive)
C=CC(=O)Nc1ccc(Nc2ccnc(Nc3ccc(N4CCN(C)CC4)cc3)n2)cc1 | 81.2% (active)
COc1ccc(S(=O)(=O)Nc2cccc3c2O[C@@H](CN(C)S(=O)(=O)c2c(C)noc2C)[C@@H](C)CN([C@H](C)CO)C3=O)cc1 | 4.47% (inactive)
